SMILES strings stand for the structures. The panel holds about 83,000 compounds, 20% with a hit somewhere; the sample as a whole holds those more often.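 Assay: single dose, 48 h. Readout: percent growth (0 = no net growth; negative = cell death). Active: <10.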 Unmarked numbers belong to inactive results. Active and inactive are the calls of the source.

Holding throughout (assay): NCI-60 one-dose screen, 48 h (100 = growth as untreated, 0 = no growth, -100 = all killed)
Details in all cases: 10 µM unless noted

Assay [1] relates to NCI-H23 lung.
For assay [2], the system named is NCI-H226 lung.
Assay [3] has as its system NCI-H322M lung.
In assay [4] the test system is HOP-62 NSCLC.
Assay [5] concerns NCI-H460 lung.
Assay [6] relates to HOP-92 NSCLC.
Assay [7] deals with NCI-H522 lung.
Assay [8] has as its system A549/ATCC NSCLC.
Assay [9] concerns 786-0 renal.
The test system of assay [10] is COLO 205 colon.
In assay [11] the test system is DU-145 prostate.
Assay [12] relates to K-562 leukemia.
Assay [13] concerns MALME-3M melanoma.
For assay [14], the system named is MDA-MB-231 breast.
Assay [15] has as its system RXF 393 renal.
Assay [16] deals with SF-268 CNS.
The test system of assay [17] is SF-295 CNS.
Assay [18] concerns SF-539 CNS.
The subject of assay [19] is UACC-257 melanoma.
The test system of assay [20] is M14 melanoma.

Consider `COC(=O)N1CCN(CCNCc2ccc(NC(=O)c3ccc(C)c(C#Cc4cnc5cccnn45)c3)cc2C(F)(F)F)CC1`, for which the growth was 36.2% in [1]; 31.1% in [2]; 75.3% in assay [3]; 24.9% in assay [4]; 22.2% in assay [5]; 12.2% in assay [6]. The growth in [7] is 30.2%; in [8] it was 27.9%; in assay [9], 38.2%; in [10], 2.48% (active); in assay [11] it was 44.9%; in [12], 5.18% (active). Besides, the growth is -49.1% (active) in [13]; -9.19% (active) in assay [14]; -47.2% (active) in assay [15]; 28.2% in assay [16]; -25.1% (active) in assay [17]; -15.9% (active) in [18]. Moreover, the growth in assay [19] was -10.6% (active); in assay [20] it was 8.75% (active).

Take `COc1cc2oc(-c3cccc(NC(=O)c4cccc([N+](=O)[O-])c4)c3)cc(=O)c2c(OC)c1OC`: the growth is 69% in assay [1]; 62.8% in assay [2]; 82.4% in assay [3]; -36.4% (active) in [4]; 51.2% in [5]; -0.118% (active) in assay [6]. In addition, the growth is 58.5% in [7]; 43.8% in assay [8]; 65.6% in assay [9]; 85.8% in assay [10]; 66.9% in assay [11]; 60.3% in assay [12]. Besides, the growth in [13] was 33.7%; in [14] it was 41%; in assay [15] it was 36.4%; in [16], 43.2%; in [17], 79.8%; in assay [18] it was -8.95% (active). Besides, the results for the growth in [19] and in assay [20] were 88.2% and 83.8%, respectively.

With `CC(C)(C)Nc1nc2c(OCCc3ccccc3)cccn2c1-c1cccc(Oc2ccccc2)c1`, the growth in assay [1] was 11.1%; in assay [2], 15.2%; in assay [3], 15.8%; in [4], 11.1%; in [5], 8.14% (active); in assay [6], -12.8% (active). Further, the growth in [7] is -26.1% (active); in assay [8], 16.3%; in [9], 8.48% (active); in assay [10] it was -93.8% (active); in assay [11] it was 25.5%; in assay [12] it was 15.7%. The growth in assay [13] was 0.427% (active); in [14], 17.7%; in assay [15], -8.9% (active); in assay [16], 32.4%; in assay [17], 6.47% (active); in [18], -0.94% (active). The growth is 6.07% (active) in assay [19] and 18% in [20].

Consider `COc1ccc(C(C)=C(c2ccc(OCCN(C)C)cc2)c2ccc(OCCN(C)C)cc2)cc1`, for which the growth in [1] was -13.7% (active); in assay [2] it was -7.67% (active); in [3], -2.39% (active); in assay [4], -15.8% (active); in assay [5], -14.8% (active); in [6], -43.6% (active). The growth was -60.1% (active) in [7]; -3.07% (active) in assay [8]; -88.5% (active) in [9]; -73% (active) in assay [10]; 20% in assay [11]; -67.4% (active) in assay [12]. Besides, the growth is -74.4% (active) in assay [13]; -52.2% (active) in [14]; -79.1% (active) in assay [15]; -12% (active) in assay [16]; -70.2% (active) in [17]; -79.4% (active) in assay [18]. The growth in [19] was -70.4% (active); in [20], -85.8% (active).

On to `COc1cc(-c2nc(-c3ccccc3)[nH]c2-c2ccnc(NCCCNS(=O)(=O)c3ccc(C)cc3)n2)ccc1F`, for which the growth in [1] is 103%; in assay [2], 75.7%; in assay [3], 93.1%; in assay [4], 150%; in assay [5], 91.9%; in assay [6] it was 122%. For the same compound, the growth in [7] was 80%; in assay [8] it was 74.2%; in assay [9] it was 94.5%; in [10], 96%; in assay [11] it was 86.7%; in assay [12], 58.9%. Moreover, the growth is 100% in [13]; 91.7% in [14]; 82.7% in assay [15]; 80.2% in assay [16]; 99.6% in assay [17]; 89.4% in [18]. The figures for the growth in assay [19] and in [20] were 99.7% and 77.7%, respectively.

For `COc1ccc(N2CCN(C3=C(Cl)C(=O)c4ncccc4C3=O)CC2)cc1`, the growth in assay [1] was 55.9%; in assay [2] it was 94%; in assay [3] it was 97.2%; in assay [4], 85.4%; in assay [5] it was 52.7%; in assay [6], 96.2%. Moreover, the growth in assay [7] was -9.71% (active); in [8] it was 96%; in [9], 107%; in assay [10], 30.5%; in assay [11] it was 5.58% (active); in assay [12], 6.59% (active). In addition, the growth is 23.7% in assay [13]; 62.5% in assay [14]; 15.2% in [15]; 86% in assay [16]; 108% in assay [17]; 89.6% in [18]. The growth in assay [19] was 24.6%; in assay [20], 45.6%.

With `O=C(/C=C/Nc1ccc(S(=O)(=O)Nc2ncccn2)cc1)c1ccc(N=Cc2c(O)[nH]c3ccccc23)cc1`, the growth in [1] was 96.5%; in [2], 107%; in [3], 114%; in assay [4] it was 108%; in [5], 105%; in [6] it was 93.6%. Besides, the growth in assay [7] is 98.7%; in assay [8], 102%; in assay [9], 96.2%; in assay [10] it was 117%; in assay [11] it was 116%; in assay [12], 97.1%. Moreover, the growth in assay [13] was 127%; in [14] it was 99.9%; in [15] it was 113%; in assay [16] it was 112%; in assay [17], 105%; in [18], 102%. Further, the results for the growth in assay [19] and in assay [20] were 101% and 109%, respectively.

With `CCCCN1C(=O)/C(=c2\sc3n(c2=O)C2C(NN=3)N(CC)C(=O)N2CC)c2cc(C)ccc21` (stereo not given), the growth in [1] is 95.5%; in [2], 87.3%; in assay [3], 88.1%; in assay [4], 108%; in [5] it was 102%; in assay [6], 86.5%. The growth in assay [7] is 88.3%; in assay [8], 91.4%; in assay [9], 94.4%; in assay [10], 94%; in assay [11], 98.7%; in [12], 79.8%. Moreover, the growth in [13] was 89.3%; in [14] it was 79.5%; in assay [15], 61.2%; in [16], 87%; in assay [17], 99.6%; in assay [18], 67%. Besides, the growth was 98.7% in assay [19] and 107% in assay [20].

Source of the values: PubChem BioAssay (NCI).
